Shown are actives, neighbours in structure and some others; about 19% of the full set was active somewhere.
TDP1 cell CPT – qHTS for Inhibitors of human tyrosyl-DNA phosphodiesterase 1 (TDP1): qHTS in cells in presence of CPT | chicken DT40 Tdp1-/-;hTDP1 cells + 20 nM CPT, ATP luminescence, 48 h | Potency, µM (top dose mostly 46.2 µM), for the others: at the top dose activity change, negative = growth inhibition, most hits filed as inhibitors | 12% of 420,000 active; also: potency is read from the fitted curve at half-maximal effect; nearly all actives have a fitted effect of over 55% in size
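Chicken DT40 Tdp1-/- cells complemented with human TDP1, 400 cells/well, exposed to compounds plus 20 nM camptothecin for at least 48 h at 37 C; viability read as ATP content by CellTiter-Glo luminescence.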
HT1080 IDH1KD tx – qHTS for induction of synthetic lethality in tumor cells producing 2HG: qHTS for the HT-1080-IDH1KD cell line; HT-1080 IDH1 knockdown viability, ATP luminescence, 48 h; Potency, µM (top dose mostly 46.1 µM), inactives show at the highest dose activity, negative = toxicity, actives largely listed as cytotoxic; 2% of 360,000 active;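 also: potency is read from the fitted curve at half-maximal effect; 0% = DMSO wells and -100% = cell-free medium wells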
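Luminescent ATP read-out (CellTiter-Glo, 10 min at room temperature) after 48 h compound exposure at 37 °C gave viability of IDH1-knockdown HT-1080 cells. Activity was normalised to DMSO and cell-free wells, then fitted as concentration-response curves.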
HT1080NT lethal – qHTS for induction of synthetic lethality in tumor cells producing 2HG: qHTS for the HT-1080-NT fibrosarcoma cell line; HT-1080-NT fibrosarcoma viability, CellTiter-Glo ATP luminescence, 48 h; Potency, µM (doses to about 46.1 µM), without a hit: top-dose activity, negative = less viability, actives largely listed as cytotoxic; 1.6% of 360,000 active;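 also: NT is the 2HG producing partner of a matched IDH1 knockdown line; potency is read from the fitted curve at half-maximal effect; 0% = DMSO-treated cells and -100% = media-only wells without cells; nearly all actives have a fitted effect of over 55% in size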
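Viability of the 2HG-overproducing fibrosarcoma line after 48 hours of compound exposure at 37 degrees C was determined by luminescence with CellTiter-Glo, and concentration-effect curves were then fitted and categorized.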
DT40 TDP1 no CPT – qHTS for Inhibitors of human tyrosyl-DNA phosphodiesterase 1 (TDP1): qHTS in cells in absence of CPT. DT40 Tdp1-/- hTDP1 cells, no CPT, ATP luminescence, 48 h. Potency, µM (top dose mostly 46.2 µM), for the others: at the highest dose activity change, negative = growth inhibition, usual class: inhibitors. 15% of 420,000 active. AID 686978, 2013; also: potency is read from the fitted curve at half-maximal effect; nearly all actives have a fitted effect of over 55% in size
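DT40 Tdp1-/-;hTDP1 cells, no CPT (DMSO vehicle only), 400 cells/well; compounds pin-transferred; ≥48 hr, 37 °C; CellTiter-Glo 30 min RT dark, luminescence read.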
IL1B secr inh – qHTS for Inhibitors of Inflammasome Signaling: IL-1-beta AlphaLISA Primary Screen; THP-1 LPS/ATP IL-1B secretion, AlphaLISA, 16 h; stronger effect = lower value; activity change, % at 57.5 µM; 4.7% of 360,000 active; in the data active = activity change below about -50%; inconclusive = mostly about -30% to -49%
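THP-1 cells pretreated 1 hr with compounds (up to 57.5 uM final), then stimulated with LPS (250 ng/mL final) plus ATP (1.25 mM final); secreted IL-1B measured by AlphaLISA after 16 hr, decreased signal indicating inhibition.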
* hit, by the source's call; ? = inconclusive; nt = no result shown; [ ] = dose if it differs, or a comment. Unless noted, calls follow the shape of the dose curve; as a rule, active = well fitted curve in the direction sought with a large enough effect; inconclusive = small, poorly fitted or top-dose-only effect, or another doubt; inactive = no such curve, though single readings can be large; an effect the other way counts as inactive or inconclusive. Unless noted, % is scaled to controls: 0 for no effect and ±100 for the full control effect.

SMILES	TDP1 cell CPT	HT1080 IDH1KD tx	HT1080NT lethal	DT40 TDP1 no CPT	IL1B secr inh
COc1cc(CN(C(=O)c2ccccc2F)C2CCS(=O)(=O)C2)cc(OC)c1OC (centres undefined)	0.2%	nt	nt	-3.2%	nt
CCc1ccc(NC(=O)COC(=O)c2ccccc2OCC(=O)N(C)C)cc1	2.8%	nt	nt	-0.3%	nt
Cc1cc(C)c(N2C(=O)CC(Sc3ccccc3N)C2=O)c(C)c1 (centres undefined)	16.4µM*	?	?	7.31µM*	32.7
Cc1noc(C)c1C(=O)OCC(=O)Nc1c(F)cccc1F	16.4µM*	4.0%	7.1%	18.4µM*	8.1
COc1ccccc1C1(O)C(=O)Nc2ccccc21 (centres undefined)	-3.1%	8.4%	4.7%	-4.8%	9.6
O=C(NC1CCCCC1)c1c[nH]c2ccc(S(=O)(=O)Nc3ccccc3F)cc2c1=O	-0.8%	nt	nt	?	nt
COc1ccc(-c2coc3c(C(=O)NCC(C)C)cccc23)c(C)c1	?	?	?	?	-21.5
CCCCCCCCCN(CCCCCCCCC)c1ccc(/C=C/c2ccnc3ccccc23)cc1	1.0%	nt	nt	5.2%	nt
CC(=O)NC(C)(c1ccccc1)c1nc(/C=C/c2ccccc2)cs1 (centres undefined)	?	-14.1%	-26.4%	16.4µM*	-14.7
CC(=O)NC(Cc1ccc(F)c(F)c1)C(=O)NC1CCN(C(=O)c2ccc(Cl)cc2)CC1 (centres undefined)	-0.7%	0.1%	0.6%	-12.2%	-6.2
CC(=O)C1=C(O)C(=O)N(c2nccs2)C1c1ccccc1 (centres undefined)	-24.1%	-4.6%	-2.0%	-25.1%	12.9
O=C1C(Nc2ccccc2)=CC(=O)c2ncccc21	1µM*	nt	nt	1.12µM*	nt
CC(O)c1nc2ccccc2n1CCCOc1ccccc1 (centres undefined)	?	-3.1%	-0.3%	16.4µM*	63.2
Cc1cc(C(=O)N/N=C/c2ccc([N+](=O)[O-])o2)c(C)o1	20.6µM*	-22.1%	?	18.4µM*	13.4
CCn1c(CNC(=O)C23CC4CC(CC(C4)C2)C3)nnc1SCC(=O)Nc1ccc(F)cc1	?	nt	nt	-25.7%	nt
CCc1ccccc1NC(=O)Cn1c(=O)n(-c2ccc(C)cc2)c(=O)c2c1c1cc(C)ccc1n2C	-4.1%	nt	nt	-0.9%	nt
COc1ccc(-c2ccc(C(=O)NCCN(C)C)c3occc23)c(C)c1	?	18.4µM*	29.1µM*	?	-8.7
CCc1cccc(NC(=O)CSc2ncc3c(n2)-c2ccc(Cl)cc2N(Cc2ccccc2)S3(=O)=O)c1	18.4µM*	nt	nt	16.4µM*	nt
CCCCC(=O)Nc1ccc(C)c(S(=O)(=O)N2CCCCCC2)c1	?	-9.1%	-16.6%	?	-63.6*
CCC(=O)N1CCc2cc(Br)cc(S(=O)(=O)N3CCCC(C(=O)N(C)c4ccc(Br)cc4)C3)c21 (centres undefined)	18.4µM*	nt	nt	?	nt
CS(=O)(=O)N1CCN(c2ccc(NC(=O)c3ccccc3)cc2)CC1	4.4%	0.5%	-0.7%	-22.1%	-12.9
CCOC(=O)c1c(C)[nH]c(C)c1S(=O)(=O)N1CCCC(C(=O)Nc2ccc(F)cc2F)C1 (centres undefined)	?	nt	nt	-27.7%	nt
O=C1c2ccccc2C(c2nnnn2-c2ccc3c(c2)OCCO3)N1Cc1ccc2c(c1)OCO2 (centres undefined)	18.4µM*	-1.0%	-2.1%	16.4µM*	0.0
COc1cc(Br)c(C2CC(=O)Nc3cc(OC)c(OC)c(OC)c32)cc1OC (centres undefined)	3.8%	nt	nt	?	nt
CC(C)CC#Cc1ccc2c(c1)O[C@H](CN(C)C(=O)Nc1ccccc1)[C@@H](C)CN([C@H](C)CO)S2(=O)=O	3.5%	-0.9%	-10.9%	-2.3%	0.0
SMILES	TDP1 cell CPT	HT1080 IDH1KD tx	HT1080NT lethal	DT40 TDP1 no CPT	IL1B secr inh
O=C(C(=Cc1ccc(F)cc1)C(=O)c1ccccc1)c1ccccc1	?	?	?	16.4µM*	-112.0*
O=C(O)c1ccc(S(=O)(=O)N2CCCc3ccccc32)cc1	-3.1%	4.4%	12.5%	1.8%	83.7
CCCCN1CC(=O)N2[C@@H]3c4cc(OC)ccc4OC[C@@H]3[C@H](C(=O)OCC)[C@]2(C)C1=O	-9.0%	-1.9%	5.6%	?	-2.1
O=S(=O)(c1ccccc1)N1CCC2(CCN(c3ccncc3)CC2)CC1	11.6µM*	nt	nt	13µM*	nt
Cc1nn2c(N3CCN(C(=O)c4ccco4)CC3)cc(C(C)(C)C)nc2c1-c1ccccc1	?	-5.1%[9.24 µM]	-5.2%	?	-25.7
C[C@H]1C[C@H]2[C@@H]3CCC4=CC(=O)C=C[C@]4(C)[C@@]3(Cl)[C@@H](O)C[C@]2(C)[C@@]1(O)C(=O)CO	?	13.0%	?	?	-59.3*
Nc1ncnc2nc(Cl)[nH]c12	0.5%	nt	nt	-0.4%	nt
CCOC(=O)c1c(C)n(C)c2ccc(OCC(O)Cn3c(C)nc4ccccc43)cc12 (centres undefined)	?	?	-26.1%	18.4µM*	-53.5*
Cc1ccc(C)c(NC(=S)NCCSc2ccc(Cl)cc2)c1	20.6µM*	0.9%	?	16.4µM*	?
CCc1cccc2c(C(=O)CN3C(=O)NC4(CCCCC4)C3=O)c[nH]c12	5.8µM*	?	-26.1%	5.8µM*	-2.0
CCc1n[nH]c2c1/C(=N\O)CC(c1ccccc1)C2 (centres undefined)	?	3.7%	1.6%	23.1µM*	-3.4
N=c1c(C(=O)NCCc2ccccc2)cc2c(=O)n3ccccc3nc2n1CCCN1CCOCC1	-26.5%	-21.3%	-28.9%	14.6µM*	-56.2*
Cc1[nH]c2ccccc2c1N=Nc1c(C)n(C)n(-c2ccccc2)c1=O	20.6µM*	10.3%	-7.4%	?	-6.2
CCCCOc1ccc(OC(=O)c2cccnc2)cc1	20.6µM*	?	-6.6%	16.4µM*	-3.0
O=C(O)c1ccccc1C(=O)OCc1c(-c2ccccc2)ncc2ccccc12	?	-0.2%	0.0%	-12.7%	39.1
O=C(CSc1nc2ccccc2[nH]1)N1CCN(c2ccccc2)CC1	-16.7%	5.4%	4.8%	-6.7%	-1.0
Oc1ccccc1C1C=C(c2ccc3c(c2)OCO3)NC(c2ccc(Br)cc2)N1 (centres undefined)	11.2µM*	nt	nt	11.2µM*	nt
CCOC(=O)CC(NS(=O)(=O)c1cc(-c2cc(C)no2)ccc1C)c1ccc(C)cc1 (centres undefined)	20.6µM*	nt	nt	8.2µM*	nt
Cc1cc(C)nc(Nc2nc(-c3ccccc3)cs2)n1	-9.8%	-3.1%	-7.3%	?	31.6
O=C(O)CC/C=C\CC[C@@H]1[C@@H](N2CCCCC2)[C@@H](O)C[C@@H]1OCc1ccc(-c2ccccc2)cc1	-16.2%	nt	nt	?	nt
CC(C)[C@H](NS(=O)(=O)c1ccccc1)C(=O)OCc1cc([N+](=O)[O-])cc2c1OCOC2	-17.4%	-4.8%	-1.2%	?	12.1
CN1CCN(C(=O)CSc2nc(-c3ccco3)cc(C(F)(F)F)n2)CC1	14.2%	5.2%	5.9%	-26.4%	-9.8

Bioassay records deposited in PubChem BioAssay by National Center for Advancing Translational Sciences (NCATS).
